Test results published in the supplement of paper PMC10849652.
Of roughly 8,800 targets only a part is listed; those with a hit were picked by preference. About 0.5% of all pairs of compound and target were hits. A number with no mark means an inactive call.

Legend:
Experiment in all cases: log2 fold change, soluble protein after heating vs DMSO (PISA); higher = thermal stabilisation; K562 lysate, 10 uM; active = over 0.2 and 3.5 SD of the protein, either way, in both replicates (recomputed)
alvocidib = compound: CN1CC[C@H](c2c(O)cc(O)c3c(=O)cc(-c4ccccc4Cl)oc23)[C@H](O)C1 [alvocidib]
How it was run: (§1)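 K562 pellets were dounce-homogenised in PBS pH 7.4 with 1 mM MgCl2, and the crude extract at 1 mg/mL protein was treated with 10 μM compound for 30 min. Aliquots were heated for 3 min across 48°C-58°C, pooled, and brought to 0.5% NP-40 at 4°C; soluble protein was the supernatant after 21,000xg for 90 min. Soluble protein was quantified by TMTpro 16plex LC-MS/MS with channel sums equalised, and reported as log2 fold change in thermal stability against DMSO controls, with values from duplicates.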

Tubastatin A = compound: CN1CCc2c(c3ccccc3n2Cc2ccc(C(=O)NO)cc2)C1 [Tubastatin A]
How it was run: as §1

[1] = compound: CNC(=O)C1=CC=CC=C1NC2=NC(=NC=C2Cl)NC3=C(C=C(C=C3)N4CCOCC4)OC
How it was run: as §1

defactinib = compound: CNC(=O)c1ccc(Nc2ncc(C(F)(F)F)c(NCc3nccnc3N(C)S(C)(=O)=O)n2)cc1 [defactinib]
How it was run: as §1

[2] = compound: CNc1nc(-c2ccc3c(N)n[nH]c3c2)cc(N2C[C@@H](C(=O)NC3CCCCC3)CC[C@H]2C)n1
How it was run: as §1

encorafenib = compound: COC(=O)N[C@@H](C)CNc1nccc(-c2cn(C(C)C)nc2-c2cc(Cl)cc(NS(C)(=O)=O)c2F)n1 [encorafenib]
How it was run: as §1

[3] = compound: COC(=O)[C@H](CCSC)NC(=O)C1=C(C=C(C=C1)NC[C@H](CS)N)C2=CC=CC=C2
How it was run: as §1

alisertib = compound: COc1cc(Nc2ncc3c(n2)-c2ccc(Cl)cc2C(c2c(F)cccc2OC)=NC3)ccc1C(=O)O [alisertib]
How it was run: as §1

[4] = compound: COc1cc2nc(-c3cc(F)ccc3O)nc(N[C@@H]3CNC[C@H]3C(C)(C)O)c2cc1OC
How it was run: as §1

gefitinib = compound: COc1cc2ncnc(Nc3ccc(F)c(Cl)c3)c2cc1OCCCN1CCOCC1 [gefitinib]
How it was run: as §1

lapatinib = compound: CS(=O)(=O)CCNCc1ccc(-c2ccc3ncnc(Nc4ccc(OCc5cccc(F)c5)c(Cl)c4)c3c2)o1 [lapatinib]
How it was run: as §1

pictilisib = compound: CS(=O)(=O)N1CCN(Cc2cc3nc(-c4cccc5[nH]ncc45)nc(N4CCOCC4)c3s2)CC1 [pictilisib]
How it was run: as §1

crizotinib = compound: C[C@@H](Oc1cc(-c2cnn(C3CCNCC3)c2)cnc1N)c1c(Cl)ccc(F)c1Cl [crizotinib]
How it was run: as §1

[5] = compound: C[C@H](C1=CC=C(C=C1)C(=O)NC2=C3C=CNC3=NC=C2)N
How it was run: as §1

duvelisib = compound: C[C@H](Nc1ncnc2nc[nH]c12)c1cc2cccc(Cl)c2c(=O)n1-c1ccccc1 [duvelisib]
How it was run: as §1

gandotinib = compound: Cc1cc(Nc2cc(CN3CCOCC3)c3nc(C)c(Cc4ccc(Cl)cc4F)n3n2)n[nH]1 [gandotinib]
How it was run: as §1

tozasertib = compound: Cc1cc(Nc2cc(N3CCN(C)CC3)nc(Sc3ccc(NC(=O)C4CC4)cc3)n2)n[nH]1 [tozasertib]
How it was run: as §1

doramapimod = compound: Cc1ccc(-n2nc(C(C)(C)C)cc2NC(=O)Nc2ccc(OCCN3CCOCC3)c3ccccc23)cc1 [doramapimod]
How it was run: as §1

bafetinib = compound: Cc1ccc(NC(=O)c2ccc(CN3CC[C@H](N(C)C)C3)c(C(F)(F)F)c2)cc1Nc1nccc(-c2cncnc2)n1 [bafetinib]
How it was run: as §1

[6] = compound: Cc1cccc(CC(=O)N2CCc3c2ccc(-c2cn(C)c4ncnc(N)c24)c3F)n1
How it was run: as §1

Sequence of UniProt P42330 (P42330 whole entry, looked up): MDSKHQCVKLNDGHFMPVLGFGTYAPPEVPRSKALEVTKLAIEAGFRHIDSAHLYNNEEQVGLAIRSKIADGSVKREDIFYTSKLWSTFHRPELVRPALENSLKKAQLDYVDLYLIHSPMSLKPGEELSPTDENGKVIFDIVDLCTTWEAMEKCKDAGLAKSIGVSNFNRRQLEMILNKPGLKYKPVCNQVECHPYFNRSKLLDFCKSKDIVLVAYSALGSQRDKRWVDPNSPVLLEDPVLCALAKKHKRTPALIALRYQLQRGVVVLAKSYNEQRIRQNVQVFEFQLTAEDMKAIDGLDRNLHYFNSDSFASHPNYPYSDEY
Sequence of UniProt P10398 (P10398 whole entry, looked up): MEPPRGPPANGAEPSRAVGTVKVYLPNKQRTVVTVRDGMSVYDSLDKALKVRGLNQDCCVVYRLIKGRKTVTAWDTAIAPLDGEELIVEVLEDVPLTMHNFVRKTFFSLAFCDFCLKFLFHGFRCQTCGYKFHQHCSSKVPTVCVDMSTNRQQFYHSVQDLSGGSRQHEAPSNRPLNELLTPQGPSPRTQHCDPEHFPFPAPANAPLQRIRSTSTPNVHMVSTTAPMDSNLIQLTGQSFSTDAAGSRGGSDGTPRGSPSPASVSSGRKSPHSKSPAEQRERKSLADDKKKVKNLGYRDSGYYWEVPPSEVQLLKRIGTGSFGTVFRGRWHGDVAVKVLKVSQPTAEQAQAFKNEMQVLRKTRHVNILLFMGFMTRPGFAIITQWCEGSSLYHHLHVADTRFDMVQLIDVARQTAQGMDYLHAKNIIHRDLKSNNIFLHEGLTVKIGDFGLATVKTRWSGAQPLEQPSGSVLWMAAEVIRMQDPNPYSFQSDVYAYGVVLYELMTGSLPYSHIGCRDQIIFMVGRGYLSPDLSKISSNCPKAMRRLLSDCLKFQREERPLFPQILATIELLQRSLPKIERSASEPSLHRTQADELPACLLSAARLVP
Sequence of UniProt P27695 (P27695 whole entry, looked up): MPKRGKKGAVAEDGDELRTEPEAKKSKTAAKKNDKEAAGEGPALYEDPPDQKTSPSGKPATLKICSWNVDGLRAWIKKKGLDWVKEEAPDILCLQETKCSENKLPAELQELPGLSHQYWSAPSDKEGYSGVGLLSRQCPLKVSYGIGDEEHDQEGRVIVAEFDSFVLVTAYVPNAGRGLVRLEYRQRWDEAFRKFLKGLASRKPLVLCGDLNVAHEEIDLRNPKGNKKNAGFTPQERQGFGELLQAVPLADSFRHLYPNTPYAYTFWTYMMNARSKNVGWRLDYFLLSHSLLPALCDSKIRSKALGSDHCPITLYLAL
Sequence of UniProt Q5T5U3 (Q5T5U3 whole entry, looked up): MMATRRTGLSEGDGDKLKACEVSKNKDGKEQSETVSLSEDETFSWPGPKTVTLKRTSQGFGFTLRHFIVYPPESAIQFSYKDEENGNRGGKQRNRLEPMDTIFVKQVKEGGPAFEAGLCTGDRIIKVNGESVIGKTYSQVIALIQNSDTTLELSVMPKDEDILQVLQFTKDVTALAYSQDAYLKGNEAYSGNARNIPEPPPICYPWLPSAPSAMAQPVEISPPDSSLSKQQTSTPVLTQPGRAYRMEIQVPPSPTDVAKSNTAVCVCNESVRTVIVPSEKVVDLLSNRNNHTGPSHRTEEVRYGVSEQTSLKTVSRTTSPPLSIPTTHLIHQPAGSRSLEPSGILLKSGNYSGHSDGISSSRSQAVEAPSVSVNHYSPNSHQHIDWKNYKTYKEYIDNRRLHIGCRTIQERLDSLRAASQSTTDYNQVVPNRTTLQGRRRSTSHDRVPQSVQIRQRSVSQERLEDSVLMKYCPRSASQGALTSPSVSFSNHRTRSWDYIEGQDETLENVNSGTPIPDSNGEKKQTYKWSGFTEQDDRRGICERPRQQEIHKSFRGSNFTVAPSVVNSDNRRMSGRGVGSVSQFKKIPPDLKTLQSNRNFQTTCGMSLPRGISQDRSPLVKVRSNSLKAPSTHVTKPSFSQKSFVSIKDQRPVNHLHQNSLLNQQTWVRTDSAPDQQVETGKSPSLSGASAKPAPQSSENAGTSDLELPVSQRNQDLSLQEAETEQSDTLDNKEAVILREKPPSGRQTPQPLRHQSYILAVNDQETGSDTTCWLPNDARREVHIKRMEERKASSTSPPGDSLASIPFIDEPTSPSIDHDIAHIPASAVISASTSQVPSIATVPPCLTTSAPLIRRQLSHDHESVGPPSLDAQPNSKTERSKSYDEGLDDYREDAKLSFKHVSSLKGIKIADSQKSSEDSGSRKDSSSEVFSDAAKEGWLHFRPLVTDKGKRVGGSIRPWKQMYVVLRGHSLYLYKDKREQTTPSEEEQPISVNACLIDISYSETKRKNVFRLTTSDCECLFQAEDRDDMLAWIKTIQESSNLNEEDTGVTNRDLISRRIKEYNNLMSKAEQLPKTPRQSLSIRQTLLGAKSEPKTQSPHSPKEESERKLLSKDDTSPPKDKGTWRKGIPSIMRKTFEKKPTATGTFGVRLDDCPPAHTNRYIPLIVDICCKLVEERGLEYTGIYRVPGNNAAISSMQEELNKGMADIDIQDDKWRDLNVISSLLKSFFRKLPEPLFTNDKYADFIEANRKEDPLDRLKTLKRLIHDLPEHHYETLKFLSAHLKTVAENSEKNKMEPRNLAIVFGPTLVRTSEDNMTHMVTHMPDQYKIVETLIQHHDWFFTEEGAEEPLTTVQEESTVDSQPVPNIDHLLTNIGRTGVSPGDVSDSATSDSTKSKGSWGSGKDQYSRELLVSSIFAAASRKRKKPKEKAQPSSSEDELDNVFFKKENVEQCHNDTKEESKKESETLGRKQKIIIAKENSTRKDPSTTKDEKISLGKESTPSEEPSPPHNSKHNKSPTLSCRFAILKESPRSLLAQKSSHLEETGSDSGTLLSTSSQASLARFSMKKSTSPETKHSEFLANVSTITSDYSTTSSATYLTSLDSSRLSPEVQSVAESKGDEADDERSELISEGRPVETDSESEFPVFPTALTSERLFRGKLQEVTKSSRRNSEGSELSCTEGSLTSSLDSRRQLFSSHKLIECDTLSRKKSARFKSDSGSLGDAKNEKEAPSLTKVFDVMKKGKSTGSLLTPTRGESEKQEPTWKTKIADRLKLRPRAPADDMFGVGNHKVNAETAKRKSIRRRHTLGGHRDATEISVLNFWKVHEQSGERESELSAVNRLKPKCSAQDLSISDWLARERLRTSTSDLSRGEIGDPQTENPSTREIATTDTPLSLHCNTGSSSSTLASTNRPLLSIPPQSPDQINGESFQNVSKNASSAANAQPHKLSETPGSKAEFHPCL
Sequence of UniProt Q96BM9 (Q96BM9 whole entry, looked up): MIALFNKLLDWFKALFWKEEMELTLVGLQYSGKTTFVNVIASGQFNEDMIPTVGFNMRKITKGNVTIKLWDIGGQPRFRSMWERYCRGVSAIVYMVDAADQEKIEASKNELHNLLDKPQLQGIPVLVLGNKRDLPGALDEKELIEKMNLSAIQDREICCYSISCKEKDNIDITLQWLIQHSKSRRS
Sequence of UniProt P24752 (P24752 whole entry, looked up): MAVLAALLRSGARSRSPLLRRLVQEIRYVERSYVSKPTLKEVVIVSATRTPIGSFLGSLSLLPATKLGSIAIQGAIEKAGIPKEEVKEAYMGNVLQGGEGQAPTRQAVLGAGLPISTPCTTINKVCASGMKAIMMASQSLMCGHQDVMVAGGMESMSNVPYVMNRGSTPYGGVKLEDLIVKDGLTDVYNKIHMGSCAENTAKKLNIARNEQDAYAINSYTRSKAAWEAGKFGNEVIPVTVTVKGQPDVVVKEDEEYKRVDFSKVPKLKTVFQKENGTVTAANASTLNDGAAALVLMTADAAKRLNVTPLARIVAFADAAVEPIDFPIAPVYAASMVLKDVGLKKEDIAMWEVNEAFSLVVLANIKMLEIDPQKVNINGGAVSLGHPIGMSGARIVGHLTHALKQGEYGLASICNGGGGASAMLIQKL
Sequence of UniProt P31751 (P31751 whole entry, looked up): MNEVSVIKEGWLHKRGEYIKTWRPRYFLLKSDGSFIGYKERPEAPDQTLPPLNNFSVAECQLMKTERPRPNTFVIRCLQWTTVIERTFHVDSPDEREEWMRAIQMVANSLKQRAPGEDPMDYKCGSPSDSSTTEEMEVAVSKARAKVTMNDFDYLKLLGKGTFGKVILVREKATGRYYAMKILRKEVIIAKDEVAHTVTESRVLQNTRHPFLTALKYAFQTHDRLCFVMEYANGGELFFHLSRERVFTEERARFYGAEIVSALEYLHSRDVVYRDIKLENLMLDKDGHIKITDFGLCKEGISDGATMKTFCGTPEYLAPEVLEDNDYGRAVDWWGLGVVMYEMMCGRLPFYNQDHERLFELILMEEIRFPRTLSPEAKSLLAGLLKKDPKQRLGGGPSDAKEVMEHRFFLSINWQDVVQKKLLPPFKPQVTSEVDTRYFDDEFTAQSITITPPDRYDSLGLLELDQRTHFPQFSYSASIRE
Sequence of UniProt P51649 (P51649 whole entry, looked up): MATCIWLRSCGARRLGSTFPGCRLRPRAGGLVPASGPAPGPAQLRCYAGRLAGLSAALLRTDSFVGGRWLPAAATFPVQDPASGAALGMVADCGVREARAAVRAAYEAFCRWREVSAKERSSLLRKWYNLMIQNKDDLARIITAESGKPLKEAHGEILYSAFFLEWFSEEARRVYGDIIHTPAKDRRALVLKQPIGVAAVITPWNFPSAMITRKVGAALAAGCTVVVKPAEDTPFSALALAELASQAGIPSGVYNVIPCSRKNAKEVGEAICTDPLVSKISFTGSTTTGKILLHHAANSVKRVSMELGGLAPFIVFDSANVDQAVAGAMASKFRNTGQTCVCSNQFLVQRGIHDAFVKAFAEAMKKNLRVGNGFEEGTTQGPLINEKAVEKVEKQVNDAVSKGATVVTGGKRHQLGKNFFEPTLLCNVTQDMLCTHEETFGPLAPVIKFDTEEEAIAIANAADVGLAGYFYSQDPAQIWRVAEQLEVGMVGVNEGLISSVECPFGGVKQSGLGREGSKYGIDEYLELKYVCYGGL

Row | Target | log2 fold change (alvocidib) | log2 fold change (Tubastatin A) | log2 fold change [1] | log2 fold change (defactinib) | log2 fold change [2] | log2 fold change (encorafenib) | log2 fold change [3] | log2 fold change (alisertib) | log2 fold change [4] | log2 fold change (gefitinib) | log2 fold change (lapatinib) | log2 fold change (pictilisib) | log2 fold change (crizotinib) | log2 fold change [5] | log2 fold change (duvelisib) | log2 fold change (gandotinib) | log2 fold change (tozasertib) | log2 fold change (doramapimod) | log2 fold change (bafetinib) | log2 fold change [6]
1 | ARL8A (UniProt Q96BM9) | 0.082 | 0.043 | 0.06 | 0.019 | 0.204 | -0.048 | -0.03 | -0.186 | 0.027 | 0.013 | -0.11 | 0.038 | 0.091 | 0.426 (active) | -0.078 | 0 | -0.063 | -0.005 | -0.016 | -0.088
2 | AKT2 (UniProt P31751) | 0.001 | -0.061 | 0.036 | -0.013 | -0.064 | 0.028 | 0.037 | 0.003 | -0.005 | -0.013 | -0.022 | 0.005 | 0.015 | -0.007 | -0.005 | -0.022 | 0.033 | -0.015 | 0.051 | -0.036
3 | ASNS (UniProt P08243) | 0.019 | -0.025 | -0.036 | 0.006 | 0.027 | -0.009 | -0.12 | 0.019 | 0.009 | 0.004 | -0.019 | -0.012 | -0.042 | 0.013 | -0.001 | -0.051 | 0.011 | -0.01 | -0.033 | 0.002
4 | ACACA isoform 4 (UniProt Q13085) | 0.016 | -0.115 | -0.011 | -0.008 | -0.02 | 0.032 | -0.16 | 0.014 | 0 | -0.004 | -0.019 | 0 | -0.081 | -0.001 | 0.032 | -0.068 | 0.033 | 0.045 | -0.056 | 0.061
5 | AFF4 (UniProt Q9UHB7) | -0.235 | -0.086 | -0.046 | 0.077 | 0.018 | 0.011 | -0.027 | -0.022 | 0.015 | 0.013 | 0.003 | -0.007 | -0.033 | 0.011 | 0.059 | 0.066 | 0 | 0 | 0.05 | 0.001
6 | APEX1 (UniProt P27695) | 0.13 | -0.07 | 0.006 | 0.023 | 0.038 | -0.024 | 0.076 | 0 | -0.019 | -0.064 | 0.022 | 0.039 | -0.01 | 0.352 (active) | -0.025 | -0.042 | -0.029 | -0.045 | 0.106 | -0.067
7 | AKAP8 (UniProt O43823) | -0.031 | -0.038 | -0.059 | -0.001 | -0.073 | 0.072 | -0.098 | 0.02 | 0.058 | -0.042 | 0.008 | -0.126 | 0.023 | 0.035 | 0.022 | 0.003 | 0.017 | -0.071 | -0.119 | 0.039
8 | AMPD3 isoform 4 (UniProt Q01432) | 0.012 | 0.027 | 0.015 | 0.011 | -0.034 | -0.013 | 0.103 | 0.008 | -0.068 | 0.012 | 0.037 | -0.015 | 0.014 | 0.109 | -0.053 | -0.057 | 0.001 | 0.002 | -0.002 | -0.047
9 | ALDH5A1 isoform 2 (UniProt P51649) | 0.063 | 0.048 | 0.007 | 0.016 | -0.02 | -0.028 | 0.077 | 0.001 | 0.006 | -0.042 | -0.012 | -0.049 | -0.044 | 0 | -0.056 | -0.059 | 0.005 | -0.011 | 0.008 | -0.035
10 | ACAT1 (UniProt P24752) | 0.018 | -0.136 | 0.001 | -0.027 | 0.05 | -0.033 | 0.04 | 0 | -0.006 | -0.06 | -0.024 | -0.013 | 0.029 | -0.018 | -0.016 | 0.03 | -0.009 | -0.005 | 0.026 | 0.008
11 | ARHGAP21 (UniProt Q5T5U3) | 0.032 | 0.008 | 0.03 | 0.015 | 0.056 | 0.079 | 0.101 | -0.023 | -0.007 | -0.095 | 0.081 | -0.116 | -0.073 | 0.071 | -0.007 | 0.102 | -0.092 | 0.013 | -0.133 | 0.053
12 | AARS2 (UniProt Q5JTZ9) | 0.064 | -0.093 | -0.011 | -0.05 | -0.017 | 0.006 | 0.106 | 0.02 | -0.119 | -0.02 | 0.007 | 0.01 | -0.046 | 0.072 | 0.012 | -0.121 | 0.039 | 0.034 | -0.041 | 0.019
13 | AKR1C3 (UniProt P42330) | 0.026 | 0.073 | -0.052 | 0.017 | -0.211 | -0.026 | 0.022 | 0.056 | 0.028 | -0.003 | -0.03 | -0.024 | -0.039 | -0.014 | -0.036 | 0.052 | -0.003 | 0.022 | 0.022 | -0.026
14 | ARAF (UniProt P10398) | 0.036 | -0.08 | 0.019 | -0.039 | -0.105 | 0.307 (active) | 0.093 | -0.048 | 0.007 | 0.019 | -0.019 | 0.011 | -0.041 | -0.045 | -0.025 | -0.077 | -0.007 | 0.006 | -0.047 | -0.031
15 | ARGLU1 (UniProt Q9NWB6) | -0.119 | 0.018 | -0.056 | -0.049 | 0.01 | 0.012 | -0.039 | -0.006 | 0.012 | 0.006 | 0.038 | 0.013 | 0.043 | -0.062 | -0.023 | -0.119 | 0.045 | 0.019 | -0.014 | 0.013
16 | ACIN1 (UniProt E7EQT4) | -0.093 | 0.095 | 0.003 | -0.038 | 0.06 | 0.022 | -0.033 | -0.039 | -0.011 | 0.051 | -0.001 | -0.047 | -0.1 | -0.28 (active) | -0.021 | 0.047 | 0 | 0.068 | -0.063 | 0.032
